PubChem BioAssay AID720566 (Broad Institute, 2013)
Entries with a potency or affinity are not part of this list. Calls of active or inactive are those of the source.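 The calls were made as follows: active = in all runs, an absorbance decrease of 25% or more of the average positive control decrease; inconclusive = runs conflict, with both active and inactive results; inactive = all runs inactive, opposite-direction effects included.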

Target: Protein disulfide-isomerase A6 (Homo sapiens) (UniProt Q15084)
Sequence (Q15084 whole entry, looked up): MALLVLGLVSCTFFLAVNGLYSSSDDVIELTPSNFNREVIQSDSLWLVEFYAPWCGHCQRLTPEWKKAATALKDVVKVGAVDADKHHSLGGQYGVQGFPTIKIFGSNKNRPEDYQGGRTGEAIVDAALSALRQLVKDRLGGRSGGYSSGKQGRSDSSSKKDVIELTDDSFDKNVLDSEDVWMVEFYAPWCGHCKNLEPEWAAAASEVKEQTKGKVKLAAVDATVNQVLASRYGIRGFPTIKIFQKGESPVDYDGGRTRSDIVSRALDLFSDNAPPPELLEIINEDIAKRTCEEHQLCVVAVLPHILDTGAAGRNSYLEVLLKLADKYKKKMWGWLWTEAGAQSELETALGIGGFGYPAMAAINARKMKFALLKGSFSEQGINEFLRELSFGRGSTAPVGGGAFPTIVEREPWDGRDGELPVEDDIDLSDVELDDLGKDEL
Test: reduced insulin turbidity driven by ERp5 (PDIA6) – biochemical, absorbance 650 nm, cherry-picked samples, dose response (AID 720566);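 also: negative values mean less insulin aggregation so ERp5 inhibition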
Settings: Recombinant ERp5 insulin aggregation; series mostly up to 35 µM

SMILES	outcome
C[C@H](CO)N1C[C@H](C)[C@@H](CN(C)C(=O)Oc2ccc3ccccc3c2)OCc2cn(nn2)CCCC1=O	inactive
CCn1nc(/C=C/c2ccccc2)nc2c(=O)n(C)c(=O)nc1-2	inactive
Cc1cc(OCC(=O)NCc2ccc(S(N)(=O)=O)cc2)c2c3c(c(=O)oc2c1)CCC3	inactive
COc1ccc(C#Cc2ccc([C@H]3[C@H](CO)N4CCCCN(C(=O)Cc5cccnc5)C[C@@H]34)cc2)cc1	inactive
